Whole data set: some 110,000 compounds, median “z-score” near -0.1, cut for the highest 2% near 2. The list comes from a sample in which the highest values are over-represented; it also holds similar structures and randomly drawn compounds. Activity calls are given as the source filed them.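 Rule for the calls: active = z-score in the third read window above 3 or below -3; inactive = the rest.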
molecular target: Metabotropic glutamate receptor 8 (Rattus norvegicus) (UniProt P70579); assay: mGluR8 Gi/Go-coupled signaling modulation – cell-based, rat, thallium flux, HTS, primary screen (AID 488969); details: HEK293 rat mGluR8, GIRK (G protein-gated inwardly rectifying potassium channel) thallium flux, FluoZin2; at 10 µM; stronger effect = higher value; submaximal glutamate (EC20) added with thallium
Sequence (P70579 whole entry, looked up): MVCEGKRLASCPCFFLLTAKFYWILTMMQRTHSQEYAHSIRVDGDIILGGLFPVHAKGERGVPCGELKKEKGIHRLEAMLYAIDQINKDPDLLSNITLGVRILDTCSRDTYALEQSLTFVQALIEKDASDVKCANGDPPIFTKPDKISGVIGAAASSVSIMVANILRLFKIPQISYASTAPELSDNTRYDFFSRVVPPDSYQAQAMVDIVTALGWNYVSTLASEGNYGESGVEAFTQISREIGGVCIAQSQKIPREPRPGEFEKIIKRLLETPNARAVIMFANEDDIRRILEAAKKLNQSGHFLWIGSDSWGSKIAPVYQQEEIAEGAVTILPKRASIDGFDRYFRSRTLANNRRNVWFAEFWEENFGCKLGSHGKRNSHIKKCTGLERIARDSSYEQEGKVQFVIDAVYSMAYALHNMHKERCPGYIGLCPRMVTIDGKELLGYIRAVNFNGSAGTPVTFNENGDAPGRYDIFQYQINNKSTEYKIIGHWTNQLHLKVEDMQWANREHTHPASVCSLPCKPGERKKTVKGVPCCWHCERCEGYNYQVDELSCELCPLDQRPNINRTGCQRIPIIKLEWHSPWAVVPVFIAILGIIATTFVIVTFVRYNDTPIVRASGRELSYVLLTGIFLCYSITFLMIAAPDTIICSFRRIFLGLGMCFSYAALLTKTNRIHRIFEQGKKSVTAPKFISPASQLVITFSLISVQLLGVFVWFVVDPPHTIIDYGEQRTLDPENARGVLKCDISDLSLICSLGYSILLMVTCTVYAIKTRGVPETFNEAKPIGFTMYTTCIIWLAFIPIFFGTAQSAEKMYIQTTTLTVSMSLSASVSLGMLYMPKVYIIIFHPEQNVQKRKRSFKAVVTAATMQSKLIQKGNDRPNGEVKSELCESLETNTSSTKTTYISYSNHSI

SMILES | z-score
Cc1ccc(S(=O)(=O)CC(=O)Nc2ccc(S(=O)(=O)Nc3onc(C)c3C)cc2)cc1 | 2.41
COc1ccc(C(=O)NNC(=S)NC(=O)c2ccco2)cc1 | 2.99
CCOC(=O)C1CCC2(CC1)C(C#N)=C(N)Oc1n[nH]c(C)c12 (configuration not stated) | 0.0849
O=S(=O)(NC1CC1)c1ccc(S(=O)(=O)N(Cc2ccccn2)C2CCCC2)cc1 | -0.114
O=C(CSc1ccc2ccccc2c1Br)Nc1cccc(S(=O)(=O)NC2=NCCCCC2)c1 | 14.5 (active)
CCOC(=O)N1CCN(C(=O)c2ccc3c(=O)n(CCC4=CCCCC4)c(=S)[nH]c3c2)CC1 | 0.221
C=C(C)CNC(=S)N/N=C/C1=CCC2CC1C2(C)C (configuration not stated) | 0.611
C=CCC1(O)CC(c2ccco2)NC(c2ccco2)C1CCC (configuration not stated) | 1.08
Cc1nn(C)c(C)c1S(=O)(=O)N(CC(=O)NC1CCCCCC1)c1ccc(C(C)C)cc1 | -0.146
CCCCCCCCCn1c2c(c(=N)c3c1CCC3)CCC2 | 4.64 (active)
COc1cc2c(cc1NC(=O)C(C)NCc1ccccc1)oc1ccccc12 (configuration not stated) | 0.0909
COc1ccc2nc(SC(C(=O)c3ccccc3)c3ccccc3)nc(C)c2c1 (configuration not stated) | 0.574
CCCc1cc(-c2n[nH]c(=S)n2Cc2ccccc2)cs1 | 4.6 (active)
CCCCOC(=O)Nc1ccc(S(=O)(=O)Nc2ccc([N+](=O)[O-])cc2)cc1 | 0.51
Cc1cccc(NC(=O)CSc2nnc([C@@H]3CCCN3C(=O)OC(C)(C)C)o2)c1C | 1.54
Cc1c(C(=O)Oc2ccc(F)cc2)sc2ncn(Cc3cccc(F)c3)c(=O)c12 | -0.113
CCCCN(C)C1=Nc2cccc3cccc1c23 | 3.17 (active)
c1ccc(Nc2nc(-c3ccccn3)cs2)cc1 | -0.545
COc1ccc(CC(=O)NCc2ccco2)cc1OC | -0.0499
Cc1ccccc1Nc1nc(-c2ccccc2)c(C(=O)Nc2cccnc2)s1 | 0.177
CC(C)Cc1nc(N2CCOCC2)c(C#N)c2c1COC(C)(C)C2 | 2.42
O=C(NCc1ccc(F)cc1)C1CCN(C(=O)NCc2ccccc2)CC1 | 0.336
Clc1ccc(Cc2ccc(Cl)nn2)c(Cl)c1 | -0.119

SMILES | z-score
Cc1ccc2nc(NC(=O)c3ccc(NS(=O)(=O)c4cccs4)cc3)sc2c1 | 0.062
O=C(CCl)c1ccc(Cc2ncc(C(F)(F)F)cc2Cl)s1 | -0.0387
Cc1cc(NS(=O)(=O)c2ccc(NC(=O)Nc3ccccc3)cc2)no1 | 0.82
CCOc1c2ccc(C(=O)NCCc3ccc(C)cc3)cc2nn1CC | -0.287
CCc1ccc(OCCOCC(O)CNC(C)CC)cc1 (configuration not stated) | 0.0842
O=C(O)C1CCCCN1S(=O)(=O)c1ccc2ccccc2c1 (configuration not stated) | -0.217
Cc1ccc([N+](=O)[O-])cc1NC(=S)NC(=O)C(C)(C)C | 0.72
CC(C)(C)/C(O)=C/c1nc2ccccc2[nH]c1=O | -0.317
CC(=O)Nc1c(C)ccc2nsnc12 | 0.0413
COCCN(Cc1ccccc1)C(=S)Nc1ccc(OC(F)F)cc1 | -0.227
Cc1cc(N2CCOCC2)nc(NCc2ccccc2)n1 | -0.0745
O=C(Nc1nc(-c2ccccc2)cs1)c1ccc(Br)o1 | 2.96
Clc1ccc2c(NNc3ccccc3Cl)ccnc2c1 | -0.353
N#CC(c1ccccc1)c1ccc2c(C(F)(F)F)cc(C(F)(F)F)nc2n1 (configuration not stated) | 0.135
COc1ccc(C(=O)NC(=S)NC(C)C)cc1Br | 1.79
CCC1(C)Cc2c(sc3c2c(=O)n(C)c2nnc(SCC(=O)c4ccccc4)n32)CO1 (configuration not stated) | -0.469
CCCCCc1nnc(NC(=O)Cc2cccs2)s1 | 12.3 (active)
O=c1[nH]c2cc3c(cc2cc1C(c1nnnn1C1CCCCC1)N1CCSCC1)OCCO3 (configuration not stated) | 0.278
O=C(CSc1nncs1)NCc1ccc2c(c1)OCO2 | -0.652
Cc1ccc(NC(=O)COC(=O)C2CC2C)c(S(=O)(=O)N2CCCCC2)c1 (configuration not stated) | 2.07
Cc1cccc(N2CSC3=C(C#N)C(c4ccc(C)o4)CC(=O)N3C2)c1 (configuration not stated) | -0.375
CN(C)c1cccc(NC2=CC(=[N+]3CCOCC3)CC(C)(C)C2)c1 | 0.942
O=c1[nH]c2ccccc2c(=O)n1Cc1ccccc1 | 0.345

SMILES | z-score
CN(C)CCCN1C(=O)C(=O)/C(=C(/O)c2ccncc2)C1c1cccc(Br)c1 (configuration not stated) | -0.318
COC(=O)Cc1c[nH]c2cccc(OCC(O)CN(Cc3ccccc3)C(C)C)c12 (configuration not stated) | 0.637
Cc1ccc(C(=O)CC(=O)c2cccc(F)c2)c(O)c1 | 8.38 (active)
CCn1c(SCC(=O)NC(=O)NCc2ccco2)nc2sc(C)c(C)c2c1=O | 3.05 (active)
Cc1snc2sc(C(=O)c3ccc(Br)cc3)c(N)c12 | -0.378
CN(C)c1ncnc2c1ncn2C1OC(CO)C(O)C1O (configuration not stated) | -0.162
CCOC(=O)C(CC)Sc1nnc2cc(C)c3ccccc3n12 (configuration not stated) | 7.83 (active)
N#CCCN(Cc1cccnc1)C(=O)Nc1ccccc1 | -0.271
Cc1cc(S(=O)(=O)N2CCN(c3ccc(F)cc3)CC2)c(C)s1 | -0.128
Cc1cccc2cc(CN(Cc3cccs3)C(=S)NCC3CCCO3)c(=O)[nH]c12 (configuration not stated) | -0.229
O=C(Nc1ccccc1)Nc1ccc(C(=O)N2CCOCC2)cc1 | -0.0267
C=CCn1c(Oc2cc(C)ccc2C)nc2c1c(=O)n(C)c(=O)n2C | 0.128
CCN(CC)C(=O)Oc1ccc2cc(Br)ccc2c1 | 0.935
COCCn1c(C)cc(C(=O)COC(=O)c2ccc(NC(=O)CC#N)cc2)c1C | -0.449
Cc1ccccc1NC(=O)CNc1ccc(Cl)c(C(F)(F)F)c1 | -0.365
O=C1Nc2ccccc2C12OCCCO2 | 0.489
O=C(Nc1ccccc1)Nc1ccc2snnc2c1 | -0.373
COc1ccccc1C(=O)NNC(=S)NC(=O)c1ccco1 | 1.4
CC1CCc2nn(CC(=O)NCCCN3CCOCC3)cc2C1 (configuration not stated) | -0.0438
O=C(CSc1ccc(-c2ccco2)nn1)c1ccc(F)cc1 | -0.0218
Cc1cc(C)nc(N2CCC(C(=O)Nc3ccc(Oc4ccccc4)cc3)CC2)n1 | -0.163
